Experimental data reported in the antibiotic and cytotoxicity screens of Wong et al. (2023).
The whole screen tested about 39,000 compounds, of which about 3,300 (8.5%) were called active. The list comes from a sample in which actives are over-represented; it also holds similar structures and randomly drawn compounds.

test system: HepG2; assay: cytotoxicity call (relative viability < 0.9); settings: 10 µM

| SMILES | cytotoxicity call |
| --- | --- |
| C=CCOC[C@H]1NCCc2c1nnn2CC | inactive |
| C[C@@H]1CN([C@H](C)CO)C(=O)c2cccc(NC(=O)Nc3cccc4ccccc34)c2O[C@H]1CN(C)C(=O)Nc1ccc(C(F)(F)F)cc1 | inactive |
| C[C@@H]1CN([C@H](C)CO)C(=O)c2cc(NC(=O)Nc3cccc4ccccc34)ccc2O[C@@H]1CN(C)Cc1ccc(Cl)c(Cl)c1 | inactive |
| C[C@@H]1CN([C@H](C)CO)C(=O)Cc2cc(NC(=O)Nc3ccc(F)cc3)ccc2O[C@H]1CN(C)C(=O)Nc1cccc2ccccc12 | inactive |
| CCCN(C)C[C@@H]1Oc2cc(C#Cc3ccc(OC)cc3)ccc2S(=O)(=O)N([C@H](C)CO)C[C@@H]1C | inactive |
| O=S(=O)(NCc1ccco1)N1CCOCC1 | inactive |
| C[C@H](CO)N1C[C@H](C)[C@H](CN(C)C(=O)Nc2ccc3c(c2)OCO3)OCc2cnnn2CCCC1=O | inactive |
| COc1ccc([Si](C)(C)[C@H]2[C@H](CCO)O[C@@]3(C(=O)N(Cc4cccc(N5C(=O)c6cccc7cccc5c67)c4)c4ccccc43)[C@@H]2C)cc1 | active |
| C[C@H]1CN([C@@H](C)CO)C(=O)Cc2cc(NS(=O)(=O)c3ccc(F)cc3)ccc2O[C@@H]1CN(C)Cc1ccc(-c2ccccc2)cc1 | inactive |
| COc1ccc(C(=O)Nc2cccc(CN3C(=O)[C@@]4(O[C@@H](CC(=O)N5CCC[C@H]5CO)[C@H]([Si](C)(C)c5ccc(OC)cc5)[C@H]4C)c4ccccc43)c2)cc1 | inactive |
| C[C@H](CO)N1C[C@H](C)[C@H](CN(C)Cc2ccc(Oc3ccccc3)cc2)Oc2ccc(NC(=O)c3ccncc3)cc2C1=O | active |
| CCOC(=O)CSc1nc(=O)cn[nH]1 | inactive |
| COc1cccc(C#Cc2ccc3c(c2)O[C@H](CN(C)C(=O)c2ccccn2)[C@H](C)CN([C@@H](C)CO)S3(=O)=O)c1 | inactive |
| C[C@@H]1CN([C@H](C)CO)C(=O)c2cc(NC(=O)Nc3ccccc3)ccc2O[C@@H]1CN(C)Cc1ccc(C(F)(F)F)cc1 | inactive |
| COc1ccc(C#Cc2cnc3c(c2)C(=O)N([C@H](C)CO)C[C@@H](C)[C@@H](CN(C)C(=O)CN(C)C)O3)cc1 | inactive |
| Cc1ccc(S(=O)(=O)Nc2ccc3c(c2)C(=O)N([C@H](C)CO)C[C@@H](C)[C@H](CN(C)CC2CCCCC2)OCCCC[C@@H](C)O3)cc1 | inactive |
| COc1ccccc1CNC(=O)C[C@H]1C[C@@H]2c3cc(NC(=O)NC4CCCC4)ccc3O[C@@H]2[C@H](CO)O1 | inactive |
| C[C@H](CO)N1C[C@H](C)[C@H](CN(C)C(=O)Nc2ccc(C(F)(F)F)cc2)Oc2c(NC(=O)Nc3ccc(C(F)(F)F)cc3)cccc2C1=O | active |
| CC(C)(C)[S@](=O)N1Cc2cc(C(=O)NCc3ccc4c(c3)OCO4)nc(-c3cccc(-c4cccnc4)c3)c2[C@@H]1CCO | inactive |
| Cc1ccc(S(=O)(=O)Nc2ccc3c(c2)C(=O)N([C@@H](C)CO)C[C@H](C)[C@@H](CN(C)S(=O)(=O)c2ccc(Cl)cc2)OCCCC[C@@H](C)O3)cc1 | inactive |
| C[C@@H]1O[C@@H](OC[C@H]2O[C@@H](OCCc3ccccc3)[C@H](O)[C@@H](O)[C@@H]2O)[C@H](O)[C@H](O)[C@H]1O | inactive |
| NNC(=S)Nc1cccc(F)c1 | inactive |

| SMILES | cytotoxicity call |
| --- | --- |
| COc1ccccc1C#Cc1ccc2c(c1)O[C@@H](CN(C)Cc1cccnc1)[C@@H](C)CN([C@H](C)CO)S2(=O)=O | inactive |
| C[C@@H]1CCCCO[C@H](CN(C)Cc2ccccc2)[C@H](C)CN([C@@H](C)CO)C(=O)c2cc(NC(=O)Nc3ccccc3)ccc2O1 | inactive |
| COc1c(O)cc2oc3cc(O)c(CC=C(C)C)c(O)c3c(=O)c2c1CC=C(C)C [alpha-MANGOSTIN ] | active |
| C[C@@H]1CN([C@@H](C)CO)C(=O)c2cc(NC(=O)NC3CCCCC3)ccc2O[C@@H](C)CCCCO[C@H]1CN(C)S(=O)(=O)c1cccs1 | inactive |
| CCCCNC(=O)N1C[C@@H]2[C@H](CN)[C@@H]2C1 | inactive |
| Cn1cnc(CCNC(=O)C[C@@H]2CC[C@@H]3[C@H](COC[C@@H](O)CN3C(=O)Nc3ccc(Cl)cc3)O2)c1 | inactive |
| COc1ccc(CN(C)C[C@H]2OCCCC[C@H](C)Oc3ccc(NS(=O)(=O)c4ccc(Cl)cc4)cc3C(=O)N([C@@H](C)CO)C[C@H]2C)cc1 | inactive |
| COc1ccc(CN(C)C[C@@H]2Oc3ccc(NC(=O)Nc4cccc5ccccc45)cc3CC(=O)N([C@H](C)CO)C[C@@H]2C)cc1 | inactive |
| C[C@H]1CCCCO[C@H](CN(C)C(=O)Nc2cccc3ccccc23)[C@@H](C)CN([C@@H](C)CO)C(=O)c2cc(NC(=O)CCC(F)(F)F)ccc2O1 | active |
| COc1ccc(COCC23Oc4ccccc4[C@H]([C@H]2COC(=O)NCCCCCC(=O)NO)n2c(c4c(c(C(C)=O)c2=O)C(=O)N(C)C4=O)N3C)cc1 | inactive |
| C[C@@H]1CN([C@H](C)CO)C(=O)c2cccc(NC(=O)NC3CCCCC3)c2O[C@H]1CN(C)Cc1ccc(Cl)c(Cl)c1 | inactive |
| O=C(NC[C@@H](O)CO)c1c(I)c(C(=O)NC[C@@H](O)CO)c(I)c(N(CCO)C(=O)CO)c1I | inactive |
| C[C@@H]1CCCCO[C@H](CN(C)C(=O)Nc2ccc(C(F)(F)F)cc2)[C@H](C)CN([C@H](C)CO)C(=O)c2cc(NS(=O)(=O)c3ccccc3)ccc2O1 | active |
| O=C(O)c1cn(-c2ccccc2)nn1 | inactive |
| C[C@H](CO)N1C[C@H](C)[C@@H](CN(C)Cc2ccc(Oc3ccccc3)cc2)Oc2ccc(NC(=O)Nc3ccccc3)cc2CC1=O | inactive |
| Cc1noc(C)c1NC(=O)N(C)C[C@@H]1OCCCC[C@H](C)Oc2ccc(NC(=O)CCC(F)(F)F)cc2C(=O)N([C@@H](C)CO)C[C@H]1C | inactive |
| N=C(N)SC=CC(=O)O | inactive |
| CCOC(=O)C[n+]1ccccc1C | inactive |
| C[C@@H]1CN([C@H](C)CO)C(=O)c2cccc(NC(=O)c3nc4ccccc4s3)c2O[C@H]1CN(C)C(=O)Nc1ccc(C(F)(F)F)cc1 | inactive |
| CCn1c(=O)cc(N2CCC(C)CC2)[nH]c1=O | inactive |
| CCCCCCCCCCCCC[N+](C)(C)Cc1ccccc1 | active |
| C[C@H]1CN([C@@H](C)CO)C(=O)c2cc(NS(=O)(=O)c3cn(C)cn3)ccc2O[C@@H]1CN(C)CC1CCCCC1 | inactive |

| SMILES | cytotoxicity call |
| --- | --- |
| C[C@H](CO)N1C[C@H](C)[C@@H](CN(C)C(=O)Nc2ccccc2C(F)(F)F)OCc2cn(nn2)CCCC1=O | inactive |
| CCOc1ccc2nc(S(N)(=O)=O)sc2c1 | inactive |
| C[C@@H]1CCCCO[C@H](CN(C)Cc2ccccc2)[C@@H](C)CN([C@H](C)CO)C(=O)c2cc(NS(=O)(=O)c3ccc(F)cc3)ccc2O1 | inactive |
| NC(=O)CCC(N)C(=O)O (stereo not given) | active |
| C[C@H](CO)N1C[C@H](C)[C@H](CN(C)C(=O)Nc2ccccc2)Oc2ccc(NC(=O)CCN3CCOCC3)cc2C1=O | inactive |
| C[C@@H]1CN([C@@H](C)CO)C(=O)c2cc(NC(=O)C3CC3)ccc2O[C@H]1CN(C)S(=O)(=O)c1ccc(Cl)cc1 | inactive |
| Cc1noc(C)c1NC(=O)N(C)C[C@H]1OCCCC[C@H](C)Oc2ccc(NS(=O)(=O)c3cccs3)cc2C(=O)N([C@H](C)CO)C[C@@H]1C | inactive |
| C[C@H](CO)N1C[C@H](C)[C@@H](CN(C)Cc2ccc(-c3ccccc3)cc2)Oc2ccc(NS(=O)(=O)c3ccc(Cl)cc3)cc2CC1=O | inactive |
| O=S1(=O)[C@@H]2C[C@H]3C=CC2(CN1C1CC1)O3 | inactive |
| C[C@H](CO)N1C[C@H](C)[C@H](CN(C)Cc2ccccc2)Oc2ccc(NC(=O)CCCCCC(=O)Nc3ccccc3N)cc2CC1=O | inactive |
| NNC(=O)c1ccncc1 | inactive |
| C[C@@H]1CCCCO[C@H](CN(C)Cc2ccc3c(c2)OCO3)[C@@H](C)CN([C@@H](C)CO)C(=O)c2cc(NS(=O)(=O)c3ccccc3)ccc2O1 | inactive |
| COc1ccc(S(=O)(=O)Nc2ccc3c(c2)C(=O)N([C@@H](C)CO)C[C@H](C)[C@@H](CN(C)C(=O)Nc2ccc(C(F)(F)F)cc2)OCCCC[C@@H](C)O3)cc1 | active |
| CN(C)Cc1cn(CC[C@@H]2CC[C@@H](NC(=O)Cc3cccnc3)[C@H](CO)O2)nn1 | inactive |
| C[C@H](CO)N1C[C@H](C)[C@@H](CN(C)Cc2ccc(C(=O)Nc3ccccc3N)cc2)Oc2c(NC(=O)c3ccc(-c4nccs4)cc3)cccc2C1=O | inactive |
| CCN(CC)CCOC(=O)C(c1ccccc1)c1ccccc1.Cl | inactive |
| C[C@@H]1CN([C@H](C)CO)C(=O)c2cc(NC(=O)Nc3ccccc3)ccc2O[C@@H](C)CCCCO[C@@H]1CN(C)Cc1ccc(C(=O)O)cc1 | inactive |
| CN1C[C@@H](O)COC[C@H]2O[C@@H](CC(=O)N3CCN(c4ccccc4)CC3)CC[C@@H]21 | inactive |
| C[C@@H]1CCCCO[C@H](CN(C)C(=O)Nc2cccc3ccccc23)[C@H](C)CN([C@@H](C)CO)C(=O)c2cc(NC(=O)NC3CCCCC3)ccc2O1 | active |
| C[C@@H]1CN([C@H](C)CO)C(=O)Cc2cc(NC(=O)Nc3ccc(C(F)(F)F)cc3)ccc2O[C@@H]1CN(C)Cc1ccc(Oc2ccccc2)cc1 | active |
